Assay results published in PMC7862700, “An all-to-all approach to the identification of sequence-specific readers for epigenetic DNA modifications on cytosine”.

Tests used:
Experiment in all cases: DAPPL (digital affinity profiling via proximity ligation, sequencing); 10 mM Tris-HCl pH 7.5, 50 mM NaCl, 1 mM DTT, 4% glycerol, room temperature, 30 min; GST-TFs on glutathione beads, 16-mer random dsDNA library, 0.1% formaldehyde crosslink after washing; high values mean tight binding
[1] = target: T1, FLI1 (Homo sapiens, UniProt Q01543 1-452); conditions: protein: recombinant; tags: N-terminal GST; dsDNA, one strand shown
T1 sequence: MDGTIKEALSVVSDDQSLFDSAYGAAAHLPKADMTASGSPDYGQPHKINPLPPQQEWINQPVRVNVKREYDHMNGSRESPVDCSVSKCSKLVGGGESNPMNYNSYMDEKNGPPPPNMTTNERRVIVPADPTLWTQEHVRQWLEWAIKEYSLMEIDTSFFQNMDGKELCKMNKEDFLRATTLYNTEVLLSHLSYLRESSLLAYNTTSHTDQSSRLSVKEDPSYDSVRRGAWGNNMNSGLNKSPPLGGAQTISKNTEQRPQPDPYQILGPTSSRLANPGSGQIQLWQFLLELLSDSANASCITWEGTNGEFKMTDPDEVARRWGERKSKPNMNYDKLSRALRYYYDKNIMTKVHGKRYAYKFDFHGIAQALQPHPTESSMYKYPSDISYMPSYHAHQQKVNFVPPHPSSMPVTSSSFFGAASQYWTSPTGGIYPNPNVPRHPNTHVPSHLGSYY
Summary of the method: (§1)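 Pools were built from human transcription factors expressed in yeast as GST fusions, captured on glutathione beads and DNA-barcoded, along with a tag-only sample. Incubation with 200 nmole of a 16-mer random double-stranded DNA library lasted 30 min at room temperature in Tris/NaCl/DTT/glycerol buffer, and was followed by washing, 0.1% formaldehyde crosslinking, proximity ligation, PCR amplification and Illumina NextSeq500 sequencing. Binding signal is the quotient of each hexamer's read frequency for a factor and its frequency for the tag-only sample.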

[2] = target: T2, ELK1 (Homo sapiens, UniProt P19419 1-428); conditions: protein: recombinant; tags: N-terminal GST; dsDNA, one strand shown
T2 sequence: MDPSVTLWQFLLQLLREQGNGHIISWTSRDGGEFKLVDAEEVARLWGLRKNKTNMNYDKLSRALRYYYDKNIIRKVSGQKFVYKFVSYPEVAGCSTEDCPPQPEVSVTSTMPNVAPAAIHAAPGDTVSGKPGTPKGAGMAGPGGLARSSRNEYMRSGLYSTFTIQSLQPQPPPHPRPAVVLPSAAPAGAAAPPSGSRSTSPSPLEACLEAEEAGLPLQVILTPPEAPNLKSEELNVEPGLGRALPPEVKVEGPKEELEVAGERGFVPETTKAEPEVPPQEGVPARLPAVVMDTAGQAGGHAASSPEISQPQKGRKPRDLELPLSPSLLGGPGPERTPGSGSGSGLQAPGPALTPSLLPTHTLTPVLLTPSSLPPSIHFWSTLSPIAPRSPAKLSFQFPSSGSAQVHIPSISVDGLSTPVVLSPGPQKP
Summary of the method: as §1

[3] = target: T3, GABPA (Homo sapiens, UniProt Q06546 1-454); conditions: protein: recombinant; tags: N-terminal GST; dsDNA, one strand shown
T3 sequence: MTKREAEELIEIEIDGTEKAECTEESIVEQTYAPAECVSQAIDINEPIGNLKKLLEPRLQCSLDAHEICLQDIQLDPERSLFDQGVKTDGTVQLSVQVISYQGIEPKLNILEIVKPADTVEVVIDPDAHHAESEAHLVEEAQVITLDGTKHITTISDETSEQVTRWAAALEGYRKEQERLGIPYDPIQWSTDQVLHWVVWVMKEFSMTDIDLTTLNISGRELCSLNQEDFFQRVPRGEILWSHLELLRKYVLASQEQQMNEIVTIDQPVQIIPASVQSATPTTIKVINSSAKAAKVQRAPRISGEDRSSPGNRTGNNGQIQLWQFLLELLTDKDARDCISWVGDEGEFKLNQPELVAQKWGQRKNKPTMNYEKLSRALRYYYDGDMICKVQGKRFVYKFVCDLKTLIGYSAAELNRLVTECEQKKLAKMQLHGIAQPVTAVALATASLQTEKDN
Summary of the method: as §1

[4] = target: T4, ERG (Homo sapiens, UniProt P11308 1-479); conditions: protein: recombinant; tags: N-terminal GST; dsDNA, one strand shown
T4 sequence: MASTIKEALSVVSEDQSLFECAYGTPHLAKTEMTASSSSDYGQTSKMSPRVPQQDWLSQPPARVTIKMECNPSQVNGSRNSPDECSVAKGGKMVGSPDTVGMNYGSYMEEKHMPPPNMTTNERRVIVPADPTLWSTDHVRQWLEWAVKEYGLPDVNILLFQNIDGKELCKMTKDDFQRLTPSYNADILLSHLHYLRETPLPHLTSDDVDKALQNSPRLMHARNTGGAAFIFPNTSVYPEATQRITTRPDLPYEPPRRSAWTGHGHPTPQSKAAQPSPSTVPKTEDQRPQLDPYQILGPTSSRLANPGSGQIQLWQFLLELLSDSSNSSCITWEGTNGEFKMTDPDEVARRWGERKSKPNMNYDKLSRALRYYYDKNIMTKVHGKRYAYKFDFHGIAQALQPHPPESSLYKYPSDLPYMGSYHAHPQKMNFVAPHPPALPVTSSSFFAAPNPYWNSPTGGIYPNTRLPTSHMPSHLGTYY
Summary of the method: as §1

[5] = target: ELF1 (Homo sapiens, UniProt P32519 1-619); conditions: protein: recombinant; tags: N-terminal GST; dsDNA, one strand shown
Summary of the method: as §1

[6] = target: T5, EHF (Homo sapiens, UniProt Q9NZC4 1-300); conditions: protein: recombinant; tags: N-terminal GST; dsDNA, one strand shown
T5 sequence: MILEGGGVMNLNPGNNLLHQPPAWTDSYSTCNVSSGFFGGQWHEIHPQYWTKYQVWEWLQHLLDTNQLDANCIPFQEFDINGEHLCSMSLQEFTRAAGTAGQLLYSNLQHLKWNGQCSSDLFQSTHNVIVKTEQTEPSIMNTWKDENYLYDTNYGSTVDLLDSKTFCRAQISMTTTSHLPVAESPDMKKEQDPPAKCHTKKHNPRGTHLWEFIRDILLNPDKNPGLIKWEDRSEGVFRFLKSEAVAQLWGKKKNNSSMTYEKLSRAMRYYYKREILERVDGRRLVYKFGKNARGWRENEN
Summary of the method: as §1

[7] = target: SPI1 (Homo sapiens, UniProt P17947 1-270); conditions: protein: recombinant; tags: N-terminal GST; dsDNA, one strand shown
Summary of the method: as §1

[8] = target: SPIB (Homo sapiens, UniProt Q01892 1-262); conditions: protein: recombinant; tags: N-terminal GST; dsDNA, one strand shown
Summary of the method: as §1

[9] = target: T6, ELK3 (Homo sapiens, UniProt P41970 1-407); conditions: protein: recombinant; tags: N-terminal GST; dsDNA, one strand shown
T6 sequence: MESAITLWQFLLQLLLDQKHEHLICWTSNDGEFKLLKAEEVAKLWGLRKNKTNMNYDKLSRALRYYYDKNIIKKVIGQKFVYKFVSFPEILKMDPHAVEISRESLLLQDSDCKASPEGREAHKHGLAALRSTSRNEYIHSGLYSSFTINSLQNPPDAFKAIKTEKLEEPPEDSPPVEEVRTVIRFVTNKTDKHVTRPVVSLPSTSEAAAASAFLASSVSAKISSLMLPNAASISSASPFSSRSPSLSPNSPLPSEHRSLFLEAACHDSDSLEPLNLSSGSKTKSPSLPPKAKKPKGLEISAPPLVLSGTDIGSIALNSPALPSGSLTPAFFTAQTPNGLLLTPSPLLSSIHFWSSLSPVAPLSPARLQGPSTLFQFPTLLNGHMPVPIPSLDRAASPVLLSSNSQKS
Summary of the method: as §1

[10] = target: T7, FEV (Homo sapiens, UniProt Q99581 1-238); conditions: protein: recombinant; tags: N-terminal GST; dsDNA, one strand shown
T7 sequence: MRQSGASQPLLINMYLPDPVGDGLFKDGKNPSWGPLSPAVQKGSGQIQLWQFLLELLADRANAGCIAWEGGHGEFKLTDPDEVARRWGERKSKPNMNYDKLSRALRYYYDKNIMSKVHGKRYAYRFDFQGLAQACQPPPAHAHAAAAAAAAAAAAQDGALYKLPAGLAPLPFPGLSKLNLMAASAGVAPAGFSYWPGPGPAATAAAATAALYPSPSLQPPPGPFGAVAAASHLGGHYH
Summary of the method: as §1

[11] = target: ETV5 (Homo sapiens, UniProt P41161 1-510); conditions: protein: recombinant; tags: N-terminal GST; dsDNA, one strand shown
Summary of the method: as §1

[12] = target: HSF1 (Homo sapiens, UniProt Q00613 1-529); conditions: protein: recombinant; tags: N-terminal GST; chain copies: 3; dsDNA, one strand shown
Summary of the method: as §1

[13] = target: T8, SPIC (Homo sapiens, UniProt Q8N5J4 1-248); conditions: protein: recombinant; tags: N-terminal GST; dsDNA, one strand shown
T8 sequence: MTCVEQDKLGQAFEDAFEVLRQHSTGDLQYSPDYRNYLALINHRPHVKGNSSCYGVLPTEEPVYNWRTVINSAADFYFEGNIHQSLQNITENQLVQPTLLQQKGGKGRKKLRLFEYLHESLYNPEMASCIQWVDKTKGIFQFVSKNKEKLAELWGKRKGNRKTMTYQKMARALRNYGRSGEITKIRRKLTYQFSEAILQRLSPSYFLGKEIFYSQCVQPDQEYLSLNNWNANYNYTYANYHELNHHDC
Summary of the method: as §1

[14] = target: ELF4 (Homo sapiens, UniProt Q99607 1-663); conditions: protein: recombinant; tags: N-terminal GST; dsDNA, one strand shown
Summary of the method: as §1

[15] = target: T9, ELK4 (Homo sapiens, UniProt P28324-2 1-405); conditions: protein: recombinant; tags: N-terminal GST; dsDNA, one strand shown
T9 sequence: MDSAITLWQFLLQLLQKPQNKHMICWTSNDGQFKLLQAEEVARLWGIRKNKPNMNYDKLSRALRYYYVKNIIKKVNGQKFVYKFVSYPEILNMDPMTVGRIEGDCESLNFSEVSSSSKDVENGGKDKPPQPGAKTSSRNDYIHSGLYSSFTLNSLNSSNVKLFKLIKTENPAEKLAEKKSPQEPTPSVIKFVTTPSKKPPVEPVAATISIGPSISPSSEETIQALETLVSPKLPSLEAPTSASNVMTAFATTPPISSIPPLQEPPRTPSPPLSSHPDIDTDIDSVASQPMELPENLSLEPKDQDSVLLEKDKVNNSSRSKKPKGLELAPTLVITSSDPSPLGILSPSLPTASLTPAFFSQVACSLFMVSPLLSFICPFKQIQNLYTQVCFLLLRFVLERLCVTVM
Summary of the method: as §1

[16] = target: T10, ETV2 (Homo sapiens, UniProt O00321 1-342); conditions: protein: recombinant; tags: N-terminal GST; dsDNA, one strand shown
T10 sequence: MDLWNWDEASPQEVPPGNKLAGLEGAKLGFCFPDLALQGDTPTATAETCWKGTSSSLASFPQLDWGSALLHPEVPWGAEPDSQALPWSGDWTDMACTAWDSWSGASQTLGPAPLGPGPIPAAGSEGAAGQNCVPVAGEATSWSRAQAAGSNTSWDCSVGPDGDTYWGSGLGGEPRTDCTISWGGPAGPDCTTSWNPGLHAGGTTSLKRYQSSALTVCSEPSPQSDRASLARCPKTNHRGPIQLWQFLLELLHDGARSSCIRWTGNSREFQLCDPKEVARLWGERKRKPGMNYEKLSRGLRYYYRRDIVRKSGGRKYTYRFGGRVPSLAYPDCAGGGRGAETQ
Summary of the method: as §1

[17] = target: T11, ELF3 (Homo sapiens, UniProt P78545 1-371); conditions: protein: recombinant; tags: N-terminal GST; dsDNA, one strand shown
T11 sequence: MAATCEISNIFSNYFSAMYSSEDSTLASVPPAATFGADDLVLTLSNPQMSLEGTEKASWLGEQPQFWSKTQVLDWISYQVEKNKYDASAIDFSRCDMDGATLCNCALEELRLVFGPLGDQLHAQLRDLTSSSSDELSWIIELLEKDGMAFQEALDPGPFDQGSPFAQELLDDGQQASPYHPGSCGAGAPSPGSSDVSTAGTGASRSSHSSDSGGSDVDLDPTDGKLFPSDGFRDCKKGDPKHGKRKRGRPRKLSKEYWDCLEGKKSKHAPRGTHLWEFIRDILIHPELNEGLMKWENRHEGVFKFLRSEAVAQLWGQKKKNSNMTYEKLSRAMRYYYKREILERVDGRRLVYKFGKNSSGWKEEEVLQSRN
Summary of the method: as §1

[18] = target: CRX (Homo sapiens, UniProt O43186 1-299); conditions: protein: recombinant; tags: N-terminal GST; dsDNA, one strand shown
Summary of the method: as §1

[19] = target: ETV1 (Homo sapiens, UniProt P50549 1-477); conditions: protein: recombinant; tags: N-terminal GST; dsDNA, one strand shown
Summary of the method: as §1

Sequence of ETV1 (P50549 whole entry): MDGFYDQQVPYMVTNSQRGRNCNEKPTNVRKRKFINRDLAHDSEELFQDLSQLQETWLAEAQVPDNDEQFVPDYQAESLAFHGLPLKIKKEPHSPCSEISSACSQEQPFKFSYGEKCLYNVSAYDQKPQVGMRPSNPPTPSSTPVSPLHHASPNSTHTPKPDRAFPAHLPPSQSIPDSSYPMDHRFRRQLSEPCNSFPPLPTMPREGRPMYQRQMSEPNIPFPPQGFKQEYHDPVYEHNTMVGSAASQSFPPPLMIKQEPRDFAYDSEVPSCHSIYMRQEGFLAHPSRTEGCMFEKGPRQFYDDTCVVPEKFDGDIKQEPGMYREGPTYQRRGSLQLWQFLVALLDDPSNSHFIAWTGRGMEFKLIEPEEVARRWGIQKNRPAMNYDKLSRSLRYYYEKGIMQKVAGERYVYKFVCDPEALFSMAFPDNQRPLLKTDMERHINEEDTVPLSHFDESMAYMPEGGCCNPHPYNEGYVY
Sequence of SPIB (Q01892 whole entry): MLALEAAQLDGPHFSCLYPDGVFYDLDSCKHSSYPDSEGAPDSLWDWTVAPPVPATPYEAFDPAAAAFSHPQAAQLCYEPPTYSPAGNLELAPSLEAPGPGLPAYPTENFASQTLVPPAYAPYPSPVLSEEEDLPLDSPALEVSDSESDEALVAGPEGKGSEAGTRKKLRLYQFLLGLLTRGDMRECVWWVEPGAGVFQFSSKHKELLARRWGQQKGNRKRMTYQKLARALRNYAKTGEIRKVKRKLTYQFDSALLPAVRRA
Sequence of HSF1 (Q00613 whole entry): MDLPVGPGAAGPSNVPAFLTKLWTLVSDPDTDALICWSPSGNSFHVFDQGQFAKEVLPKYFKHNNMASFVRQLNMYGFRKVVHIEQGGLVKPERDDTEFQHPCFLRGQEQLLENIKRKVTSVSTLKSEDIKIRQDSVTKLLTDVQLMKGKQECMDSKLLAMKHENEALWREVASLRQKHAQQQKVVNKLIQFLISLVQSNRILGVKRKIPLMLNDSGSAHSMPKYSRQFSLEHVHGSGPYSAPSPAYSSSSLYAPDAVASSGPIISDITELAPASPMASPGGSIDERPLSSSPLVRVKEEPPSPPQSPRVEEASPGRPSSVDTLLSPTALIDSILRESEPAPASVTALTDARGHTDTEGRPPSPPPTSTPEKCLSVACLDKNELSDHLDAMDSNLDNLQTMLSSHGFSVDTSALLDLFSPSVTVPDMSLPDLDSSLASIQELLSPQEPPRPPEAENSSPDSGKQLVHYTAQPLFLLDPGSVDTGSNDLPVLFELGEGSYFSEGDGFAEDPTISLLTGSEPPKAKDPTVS
Sequence of ETV5 (P41161 whole entry): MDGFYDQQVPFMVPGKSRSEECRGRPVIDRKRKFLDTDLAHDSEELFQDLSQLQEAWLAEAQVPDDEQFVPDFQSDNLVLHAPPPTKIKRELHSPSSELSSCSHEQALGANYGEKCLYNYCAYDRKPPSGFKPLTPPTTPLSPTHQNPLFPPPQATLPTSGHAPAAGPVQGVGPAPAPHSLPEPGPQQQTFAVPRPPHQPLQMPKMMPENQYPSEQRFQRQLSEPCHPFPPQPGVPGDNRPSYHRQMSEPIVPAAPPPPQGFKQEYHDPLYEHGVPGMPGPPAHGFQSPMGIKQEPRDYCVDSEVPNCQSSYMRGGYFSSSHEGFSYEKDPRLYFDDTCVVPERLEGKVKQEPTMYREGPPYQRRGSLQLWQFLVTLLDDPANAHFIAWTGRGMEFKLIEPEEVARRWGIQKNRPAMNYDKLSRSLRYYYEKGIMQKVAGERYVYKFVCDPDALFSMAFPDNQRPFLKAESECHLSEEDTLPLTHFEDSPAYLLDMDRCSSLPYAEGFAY
Sequence of ELF1 (P32519 whole entry): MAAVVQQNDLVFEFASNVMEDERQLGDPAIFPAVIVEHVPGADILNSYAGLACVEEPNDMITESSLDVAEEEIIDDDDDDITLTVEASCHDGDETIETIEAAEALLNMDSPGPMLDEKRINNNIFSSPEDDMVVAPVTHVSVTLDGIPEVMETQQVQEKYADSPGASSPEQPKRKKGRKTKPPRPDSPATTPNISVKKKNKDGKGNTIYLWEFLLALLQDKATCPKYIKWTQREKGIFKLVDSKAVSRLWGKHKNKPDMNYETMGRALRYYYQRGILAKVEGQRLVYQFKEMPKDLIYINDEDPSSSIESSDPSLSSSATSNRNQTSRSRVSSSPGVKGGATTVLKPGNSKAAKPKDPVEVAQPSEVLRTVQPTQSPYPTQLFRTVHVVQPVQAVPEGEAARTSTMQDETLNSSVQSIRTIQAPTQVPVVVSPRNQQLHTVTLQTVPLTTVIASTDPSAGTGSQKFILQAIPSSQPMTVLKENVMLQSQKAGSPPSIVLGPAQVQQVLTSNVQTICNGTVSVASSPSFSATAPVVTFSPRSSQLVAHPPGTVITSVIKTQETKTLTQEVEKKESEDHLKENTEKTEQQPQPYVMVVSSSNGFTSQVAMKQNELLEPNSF
Sequence of CRX (O43186 whole entry): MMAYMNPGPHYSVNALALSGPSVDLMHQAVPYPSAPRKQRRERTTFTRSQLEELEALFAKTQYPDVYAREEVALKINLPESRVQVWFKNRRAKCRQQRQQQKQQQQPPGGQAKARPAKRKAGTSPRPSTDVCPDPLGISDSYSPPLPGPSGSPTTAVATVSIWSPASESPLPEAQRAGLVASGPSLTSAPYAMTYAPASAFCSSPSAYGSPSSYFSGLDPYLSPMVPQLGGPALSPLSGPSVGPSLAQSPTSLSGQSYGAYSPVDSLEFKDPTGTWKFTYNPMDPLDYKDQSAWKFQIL
Sequence of ELF4 (Q99607 whole entry): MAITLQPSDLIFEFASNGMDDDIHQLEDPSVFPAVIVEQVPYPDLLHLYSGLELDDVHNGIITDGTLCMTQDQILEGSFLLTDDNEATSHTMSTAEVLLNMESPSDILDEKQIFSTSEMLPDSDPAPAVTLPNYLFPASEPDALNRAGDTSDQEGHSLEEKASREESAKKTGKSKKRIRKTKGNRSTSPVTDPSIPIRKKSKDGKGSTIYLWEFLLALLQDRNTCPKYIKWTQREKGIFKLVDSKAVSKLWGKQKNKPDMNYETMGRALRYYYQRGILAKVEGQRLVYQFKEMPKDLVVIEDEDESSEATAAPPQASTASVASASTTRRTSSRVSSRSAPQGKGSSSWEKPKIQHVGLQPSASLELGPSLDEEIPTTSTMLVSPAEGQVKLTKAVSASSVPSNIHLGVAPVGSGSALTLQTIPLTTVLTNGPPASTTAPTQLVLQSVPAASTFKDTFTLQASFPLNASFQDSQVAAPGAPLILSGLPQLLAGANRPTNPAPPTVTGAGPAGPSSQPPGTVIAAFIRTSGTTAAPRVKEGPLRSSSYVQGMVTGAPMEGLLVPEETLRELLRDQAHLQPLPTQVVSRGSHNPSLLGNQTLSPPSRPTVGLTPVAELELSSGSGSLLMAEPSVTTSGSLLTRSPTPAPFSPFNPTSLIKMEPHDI

## TTCTTG
[1]
  binding signal: 1.42 fold enrichment (6-mer frequency, TF over GST control)
[2]
  binding signal: 1.46 fold enrichment (6-mer frequency, TF over GST control)
[3]
  binding signal: 1.5 fold enrichment (6-mer frequency, TF over GST control)
[4]
  binding signal: 1.38 fold enrichment (6-mer frequency, TF over GST control)
[5]
  binding signal: 1.46 fold enrichment (6-mer frequency, TF over GST control)
[6]
  binding signal: 1.56 fold enrichment (6-mer frequency, TF over GST control)
[7]
  binding signal: 1.45 fold enrichment (6-mer frequency, TF over GST control)
[8]
  binding signal: 1.39 fold enrichment (6-mer frequency, TF over GST control)
[9]
  binding signal: 1.35 fold enrichment (6-mer frequency, TF over GST control)
[10]
  binding signal: 1.29 fold enrichment (6-mer frequency, TF over GST control)
[11]
  binding signal: 1.41 fold enrichment (6-mer frequency, TF over GST control)
[12]
  binding signal: 1.98 fold enrichment (6-mer frequency, TF over GST control)
[13]
  binding signal: 1.31 fold enrichment (6-mer frequency, TF over GST control)
[14]
  binding signal: 1.43 fold enrichment (6-mer frequency, TF over GST control)
[15]
  binding signal: 1.34 fold enrichment (6-mer frequency, TF over GST control)
[16]
  binding signal: 1.18 fold enrichment (6-mer frequency, TF over GST control)
[17]
  binding signal: 1.46 fold enrichment (6-mer frequency, TF over GST control)
[18]
  binding signal: 1.55 fold enrichment (6-mer frequency, TF over GST control)
[19]
  binding signal: 1.47 fold enrichment (6-mer frequency, TF over GST control)
